# About 83,000 compounds went through this panel and 20% of them were active in at least one assay; those are over-represented in the sample as a whole.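 Activity criterion: percent growth below 10, measured after cells in 96-well plates were exposed to a single compound concentration for 48 hours.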 Unmarked numbers belong to inactive results. Active and inactive are the calls of the source.
# System: SNB-19 CNS
# Test: NCI-60 one-dose screen, 48 h (100 = growth as untreated, 0 = no growth, -100 = all killed)
# Settings: 10 µM unless noted
# Method: Growth inhibition of the SNB-19 human tumor cell line is measured as a screen for anti-cancer activity. Cells are grown in 96 well plates and exposed to the test compound for 48 hours. Compounds are tested at a single concentration, which is 10^-5 M for most compounds. The reported endpoint is percent growth (GI% or GIPRCNT), where numbers from 0 - 100% represent growth inhibition, and numbers from -100% - 0 represent cell death. For example, a value of 40 represents 60% growth inhibition. A value of 0 means no net growth occurred over the course of the experiment. A value of -40 indicates 40% of cells at the beginning of the experiment died by the end of the experiment. A value of -100 means all cells are dead at the end of the experiment.
# NCI-60 Human Tumor Cell Lines Screen was performed using the standard one-dose NCI protocol, which is described in more detail at https://dtp.cancer.gov/discovery_development/nci-60/default.htm.
# Compounds with GIPRCNT values below 10 were considered active. Activity score was based on GIPRCNT using the following formula: […]
# Score is 0 for GIPRCNT values of 100 or above, 50 for GIPRCNT values of 0, and 100 for GIPRCNT values of -100.
row,Structure (SMILES),growth
1,O=C(CN1C(=O)/C(=C/c2ccccc2Cl)SC1=S)N1CCOCC1,92.4%
2,CC(=O)Nc1ccc(-c2nc3cc(-c4ccc(O)cc4)ccc3n2C)cc1,68.8%
3,O=C(NNc1ccccc1)n1c(=O)c2ccccc2c(=O)n1-c1ccccc1,94.6%
4,COCOc1cc2c(=O)c(C)c(C(=O)N[C@@H](Cc3ccccc3)C(O)C(=O)NCc3ccccc3)oc2cc1OC (stereo not given in full),15.7%
5,Cn1cc(-c2cc(N)n3nc(-c4cn(C)c5ccccc45)cc3n2)c2cc(Br)ccc21,7.16% (active)
6,COc1ccc(C2CC(c3ccc(S(=O)(=O)NCCNc4nc(Nc5ccc(F)cc5)nc(N(C)C)n4)cc3)=Nc3c(N)nc(N)nc3N2)cc1 (stereo not given),76.3%
7,O=C1CCCc2cc(OCC(=O)N3CCCCC3)ccc2N1,99.7%
8,COc1c(F)ccc(C(=O)Nc2ccc3nc(NC(=O)C4CCCN(S(=O)(=O)c5ccc(C#N)cc5)C4)sc3c2)c1F (stereo not given),100%
9,COc1ccccc1/C=C/C(=O)c1ccc(OC)c(S(N)(=O)=O)c1,27.3%
10,COc1ccc(C(=O)/C=C/c2ccc(OCc3ccccc3)c(OC)c2)cc1OC,14.4%
11,CCCCCCCS(=O)(=O)N1CCCC(C(=O)Nc2nc3ccc(NC(=O)c4ccc(F)c(OC)c4F)cc3s2)C1 (stereo not given),31.9%
12,C=C1CCC2C3(C)COC(c4ccc(F)cc4)OC3CCC2(C)C1C/C=C1/C(=O)OCC1O (stereo not given),-55.8% (active)
13,NS(=O)(=O)c1ccc(NNC(=O)CCC(=O)c2ccccc2)cc1,98.3%
14,COc1cc2c(c(OC)c1OC)C(=O)CC(c1cccc(NC(=O)c3cccc([N+](=O)[O-])c3)c1)O2 (stereo not given),52.6%
15,O=C(CN1C(=O)/C(=C/c2ccccc2F)SC1=S)N1CCOCC1,91%
16,Nc1n[nH]c2cccc(C#Cc3cccc(NC(=O)c4cccc(Cl)c4)c3)c12,55.2%
17,CC(=O)c1cccc(NC(=O)CCC(=O)NS(=O)(=O)c2ccc(C)cc2)c1,98.5%
18,O=C(CSc1nc2ccccc2c(=O)[nH]1)NCCN1CCCCC1,94.6%
19,CN1CCN(c2ccc(C(=O)/C=C/c3cc(C(F)(F)F)cc(C(F)(F)F)c3)cc2)CC1,-85% (active)
20,CC12CC[C@@H]3[C@]4(C)COC(c5cn[nH]c5-c5ccc(Cl)cc5)O[C@@H]4CC[C@@]3(C)[C@@H]1CC(C1=CCOC1=O)O2 (stereo not given in full),54.5%

row,Structure (SMILES),growth
1,Cn1cc(-c2cc(N)n3nc(-c4cn(C)c5ncc(Br)cc45)cc3n2)c2cc(Br)cnc21,10%
2,Cc1ccc(Cc2cnc(NC(=O)c3ccc(/C=C4\SC(=S)N(C)C4=O)cc3)s2)cc1,53.8%
3,COc1ccc(C2=NN(c3ccccc3)C(c3ccc(OC)c(OCc4ccccc4)c3)C2)cc1OC (stereo not given),88.1%
4,COc1ccc(/C=C/c2nc3ccccc3n3c(-c4ccc(Cl)cc4)nnc23)cc1,94.7%
5,COCOc1cc2oc(C(=O)N[C@@H](Cc3ccccc3)C(O)C(=O)NCc3ccccc3)c(C)c(=O)c2cc1OCOC (stereo not given in full),47.3%
6,O=C(C1=CNC(=S)NC1c1ccc(O)cc1)c1cc2ccccc2oc1=O (stereo not given),97.7%
7,CN(C)c1nc(NCCNS(=O)(=O)c2ccc(C(=O)/C=C/c3ccc(C(F)(F)F)cc3)cc2)nc(Nc2ccc(F)cc2)n1,25.2%
8,CCS(=O)(=O)N1CCCC(C(=O)Nc2nc3ccc(NC(=O)c4ccc(F)c(OC)c4F)cc3s2)C1 (stereo not given),78.9%
9,Cc1cc(C)cc(NC(=O)Cn2cc(COn3nnc4ccccc43)nn2)c1,96.2%
10,O=C1NC(=O)c2c1c1c3cc(Br)ccc3[nH]c1c1oc3ccc(F)cc3c21,-16.9% (active)
11,COc1ccc2[nH]cc(-c3nc(N)nnc3-c3cn(C)c4ncccc34)c2c1,63.8%
12,O=C(N=Nc1c(O)[nH]c2ccc(Cl)cc12)c1ccc2nc(-c3ccccc3)[nH]c2c1,-52.5% (active)
13,O=C(NN1C(=O)/C(=C/C=C/c2ccc([N+](=O)[O-])o2)SC1=S)c1ccccc1O,-96.1% (active)
14,CCCCCCn1c(O)c(N=Nc2nc(-c3cc4ccccc4oc3=O)cs2)c2ccccc21,40%
15,COc1ccc(-c2nc3cc(C)ccc3n2CC(=O)N=Nc2c(O)[nH]c3ccc(OC)cc23)cc1,4.91% (active)
16,CN(C)c1nc(NCCNS(=O)(=O)c2ccc(C(=O)/C=C/c3ccc(F)cc3)cc2)nc(Nc2ccc(F)cc2)n1,-74.8% (active)
17,O=C(/C=C/Nc1ccc(Cl)cc1)c1ccc2c(c1)Nc1ccccc1S2,9.53% (active)
18,N#Cc1c(NCc2ccccc2)n[nH]c1Nc1ccccc1,54.8%
19,Cc1ccc([C@H]2C(C(=O)c3ccc(Cl)cc3)C3(N[C@@H]2c2ccccc2)C(=O)Nc2ccccc23)cc1 (stereo not given in full),41%
20,O=C(N/N=C/c1ccc(-c2ccc(O)cc2)s1)c1[nH]c2ccc(Br)cc2c1-c1ccccc1,20.2%
